{"source": "patent US20070207532", "about": "“Mutants Of O6-Alkylguanine-Dna Alkyltransferase” (published 2007)", "data": [{"molecular_target": "AGT mutant of Example 4 (GST fusion) (Homo sapiens, UniProt P16455 SEQ:1-207, Gly131Lys, Gly132Thr, Met134Leu, Arg135Ser, Asn157Gly, Ser159Glu)", "sequence (P16455 whole entry G131K/G132T/M134L/R135S/N157G/S159E, the tested form may be a part)": "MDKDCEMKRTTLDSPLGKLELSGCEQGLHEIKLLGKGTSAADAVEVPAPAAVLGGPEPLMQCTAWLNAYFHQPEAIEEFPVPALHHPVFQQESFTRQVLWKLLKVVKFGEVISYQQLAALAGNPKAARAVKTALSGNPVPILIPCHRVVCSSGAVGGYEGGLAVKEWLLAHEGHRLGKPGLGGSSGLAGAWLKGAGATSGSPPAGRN", "test": "competition; reactivity with BG-modified oligonucleotide", "details": "tags: N-terminal GST (pGEX-2T); ssDNA; O6-benzylguanine at position 14", "method": "Reactivity against DNA-based substrates measured with a BG-Cy3 assay: BG-Cy3 is prepared by reacting the previously described O⁶-(4-aminomethyl-benzyl)guanine (Keppler et al., NatureBiotechnol. 21:86-89, 2003) with the commercially available N-hydroxysuccinimide ester of Cy3, (Cy3-NHS, Amersham). The coupling reaction is performed at ambient temperature in N,N-dimethylformamide in the presence of 1 eq. of triethylamine. The BG-Cy3 conjugate is purified by reversed-phase HPLC on a C18-column by using linear gradients from 0.1% trifluoroacetic acid to acetonitrile. After solvent evaporation BG-Cy3 is dissolved in dimethyl sulfoxide and stored at −20° C. For measuring the reactivity with DNA-based substrates, a reaction mixture containing different concentrations (0 to 5 µM) of oligonucleotide SEQ ID NO:2 (modified in position 14), GST-AGT fusion protein at 0.2 µM and BG-Cy3 at […] in reaction buffer (50 mM HEPES, pH 7.2, 1 mM DTT, […] BSA) is incubated in microtiterplates. Fluorescence of the Cy3 derivative (excitation 519 nm, emission at 572 nm) is measured on a Spectramax Gemini plate reader (Molecular Devices).", "units": {"binding signal": "fold reduced vs PGEG-hAGT"}, "values": [{"sequence": "GTGGTGGGCAGCTGAGGCGTGG", "binding signal": "≥ 1000"}]}]}
